These compounds were tested against Glucose transporter (Leishmania mexicana) (UniProt O61059) (assay: ST_JUDE_LEISH: Cytotoxicity at 2uM final concentration against transgenic Leishmania Mexicana promastigotes LmGT2 that are glucose transport deficient and complemented with the L. Mexicana glucose transporter 2. Activity is measured by DNA content using SYBR green in vitro).
Type: functional

| Structure (SMILES) | inhibition |
| --- | --- |
| COc1ccccc1-n1ccnc1SCC(=O)Nc1cccc(C(F)(F)F)c1 | 2.6% |
| Cc1nc(Nc2ccc(F)cc2)nc(N2CCc3ccccc3[C@@H]2C)c1C | 1.46% |
| CCN(CC)CCON=Cc1cc(C)c2[nH]c3ccc(OCc4ccccc4)cc3c2c1C | -2.27% |
| Cc1cc(N[C@@H](CC(C)C)C(=O)Nc2ccccc2)nc(NCc2ccccc2C)n1 | 5.01% |
| O=C(Nc1ccc(Cl)cc1)Nc1ccc(-c2csc(-c3nc4ccccc4[nH]3)c2)cc1 | 0.83% |
| C[C@@H](NC(=O)c1nn(-c2ccc(Cl)cc2)c(=O)c2ccccc12)C(C)(C)C | 0.85% |
| O=C(NCC1CCCCC1)c1cc(=O)c2ccccc2o1 | 11.7% |
| O=C(NCCN1CCCc2ccccc21)C1CCN(c2nc(-c3ccc(Cl)cc3)no2)CC1 | -2.23% |
| O=C(c1cc(-c2ccccc2)n[nH]1)N1CCN(S(=O)(=O)c2ccc(Cl)s2)CC1 | 2.66% |
| O=C(/C=C/c1ccc(Cl)c(Cl)c1)NCCCCCN1CCC(NC(=O)Nc2cc(Cl)ccc2Cl)CC1 | 9.67% |
| COc1ccc2nccc([C@@H](O)CN3CCC(NCc4cc5ccccc5nc4O)CC3)c2c1 | 2% |
| CN(C)CCNC(=O)c1cc2c(-c3ccc(Cl)cc3)nn(C)c2s1 | 1.3% |
| COc1ccc2ncc(C)c(CCN3CCC(NCc4ccc5c(n4)NC(=O)CS5)CC3)c2c1 | 6.71% |
| Cc1ccc(N2C(N)=NC(N)=NC2c2ccccc2)cc1 (stereo unspecified) | 2.13% |
| O=C(NC1CC1c1ccccc1)N(CCCn1ccnc1)Cc1csc(-c2ccc(CNCc3ccccc3)cc2)n1 (stereo unspecified) | 3.57% |
| CCC1(C)CC(CCNCc2ccccc2O)(c2ccccc2OC)CCO1 (stereo unspecified) | 0.88% |

From ChEMBL document CHEMBL3433997, “St. Jude Leishmania screening dataset” (2016)
